PubChem BioAssay (NCATS)
Inconclusive results are not listed. Values without a mark were called inactive. Calls of active or inactive are those of the source. The call rests on the fitted dose curve; in most records, active means well fitted inhibition curve with a large enough effect; inconclusive means small, poorly fitted or top-dose-only effect; inactive means flat fitted curve, though single readings scatter. Starred links: 1 amine or outer side, 2 acyl side, 3 side chain; linkers in the order of their positions; H or OH if unused. Positions of bridges follow the written chain, without caps; N, C: chain ends. Non-standard residues stand in square brackets, D forms with d. Residues, ends and D or L forms follow the SMILES beside them. Chains are numbered I, II in the order given. *: point of attachment. Actinocin(9to1) = Cc1c2oc3c(C)ccc(C(=O)[*:1])c3nc-2c(C(=O)[*:2])c(N)c1=O; NMeV = CN[CH](C(=O)O)C(C)C; Nva = CCC[C@H](N)C(=O)O; Cbz = O=C(OCc1ccccc1)*; Sar = CNCC(=O)O

Tested on: WaGa
Experiment: qHTS assay to identify novel small-molecules to repurpose for Merkel cell carcinoma treatment (AID 1296009); further: nearly all actives have a fitted effect of over 60% in size
Conditions: MCC and control cell lines, CellTiter-Glo viability, 72 h; series mostly up to 46 µM; activity change, negative = cytotoxicity: at the top concentration
How it was run: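 CellTiter-Glo luminescence after 72 hr compound exposure at 37 degree celsius gave cell viability. Libraries NPC and MIPE were run as 8- and 11-point dose responses; RLUs normalized to DMSO (negative) and no-cell (cytotoxicity) controls.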
On the % scale 0 is the no-effect control and ±100 the full control effect; potency means the concentration at half of the fitted maximal effect.

Structure (SMILES)	activity change, negative = cytotoxicity	Potency
CON=C(C(=O)N[C@@H]1C(=O)N2C(C(=O)O)=C(Cn3ccc(=N)n3CCO)CS[C@H]12)c1csc(N)n1	-2.63%	–
O=C(O)C=Cc1ccc(Cn2ccnc2)cc1	5.14%	–
NC(=O)c1ncn([C@@H]2O[C@H](CO)[C@@H](O)[C@@H]2O)c1O	-1.34%	–
OCCN1C[C@H](O)[C@@H](O)[C@H](O)[C@@H]1CO	8.24%	–
c1ccc(CNc2nc(NCc3ccccc3)c3ccccc3n2)cc1	-19.1%	–
CCC[C@@H](C=O)NC(=O)[C@H](CC(C)C)NC(=O)[C@H](CC(C)C)NC(=O)OCc1ccccc1 (Cbz-Leu-Leu-[Nva]-aldehyde)	–	833 nM (active)
COC(=O)C1C2CC3c4[nH]c5cc(OC)ccc5c4CCN3CC2CC(OC(=O)c2cc(OC)c(OC)c(OC)c2)C1OC (centres undefined)	2.75%	–
C=C[C@@H]1CN2CCC1C[C@H]2[C@H](O)c1ccnc2ccc(OC)cc12 (some centres undefined)	-2.82%	–
CC(=CC(=O)Nc1ccccc1C(=O)O)c1ccc2ccccc2c1	-7.91%	–
C=C1C[C@@]2(O)O[C@@]3(C[C@H]2C(C)C)[C@H](C)CC[C@H]13	-0.982%	–
O=C1c2cccc(O)c2C(=O)c2c(O)cc(CO)cc21	-13.5%	–
CC(=O)O[C@H]1C[C@@H]2CC[C@H]3[C@H]4C[C@H]([N+]5(C)CCCCC5)[C@@H](OC(C)=O)[C@@]4(C)CC[C@@H]3[C@@]2(C)C[C@H]1N1CCCCC1	6.24%	–
CN(C)CC[C@H](c1ccc(Cl)cc1)c1ccccn1	-7.12%	–
CCCCCCCN(CC)CCCC(O)c1ccc(NS(C)(=O)=O)cc1 (centres undefined)	-1.04%	–
C[C@H](NC(=O)Cc1cc(F)cc(F)c1)C(=O)N[C@H](C(=O)OC(C)(C)C)c1ccccc1	-12%	–
Cc1noc(-c2ccc(CSCCC(=O)O)cc2)c1NC(=O)OC(C)c1ccccc1Cl (centres undefined)	-6.13%	–
O=[N+]([O-])c1cn2c(n1)OC[C@@H](OCc1ccc(OC(F)(F)F)cc1)C2	-1.18%	–
C[C@H](NC(=O)[C@@H](O)c1cc(F)cc(F)c1)C(=O)N[C@@H]1C(=O)N(C)c2ccccc2-c2ccccc21	-0.503%	–
O=c1ccn([C@@H]2O[C@H](CO)[C@H](O)[C@@H]2F)c(=O)[nH]1	1.73%	–
OC[C@@H](O)[C@@H](O)[C@H](O)[C@@H](O)CO	3.72%	–

Structure (SMILES)	activity change, negative = cytotoxicity	Potency
CC(=O)N1CCN(c2ccc(OCc3nn(C)c(C)c3-c3cccc4c(CCCOc5cccc6ccccc56)c(C(=O)O)n(Cc5cccnc5)c34)cc2)CC1	–	83.3 nM (active)
CN[C@H](CC(C)C)C(=O)N[C@H]1C(=O)N[C@@H](CC(N)=O)C(=O)N[C@@H]2C(=O)N[C@H]3C(=O)N[C@H](C(=O)N[C@H](C(=O)O)c4cc(O)cc(O)c4-c4cc3ccc4O)[C@H](O)c3ccc(c(Cl)c3)Oc3cc2cc(c3O[C@@H]2O[C@H](CO)[C@@H](O)[C@H](O)[C@@H]2O[C@H]2C[C@](C)(N)[C@H](O)[C@H](C)O2)Oc2ccc(cc2Cl)[C@H]1O	-1.03%	–
CC(=O)OCC(=O)[C@@]12N=C(C)O[C@H]1C[C@H]1[C@@H]3CCC4=CC(=O)C=C[C@]4(C)[C@@H]3[C@@H](O)C[C@@]12C	6.69%	–
CN1[C@H]2CC(OC(=O)[C@@H](CO)c3ccccc3)C[C@H]1[C@H]1O[C@H]12 (some centres undefined)	-2.17% [at 16.1 µM]	–
C=C1CCC2[C@](C)(CO)C(O)CC[C@]2(C)C1CC=C1C(=O)OCC1O (some centres undefined)	11.2% [at 92.7 µM]	–
NC1=N[C@H]2[C@H](CS[C@H]2CCCCC(=O)O)N1	7.48% [at 16.1 µM]	–
N#CNC(=NCCCCCCOc1ccc(Cl)cc1)Nc1ccncc1	–	3.3 nM (active)
CN[C@H]1[C@@H](O)[C@@H]2O[C@@H]3O[C@H](C)CC(=O)[C@]3(O)O[C@@H]2[C@@H](NC)[C@H]1O	–	296 nM (active)
COc1ccc(C(C)=O)c(O)c1	8.83%	–
N#CC(=C(O)c1ccc(Cl)cc1Cl)c1nc2cc(Cl)ccc2c(=O)[nH]1	2.47%	–
C[C@H](NCc1ccc2c(c1)nc(NC(=O)c1ccc(-c3cn[nH]c3)s1)n2CCc1ccccc1)C(C)(C)C	–	4690 nM (active)
O=C(C=CC#Cc1cccc(NS(=O)(=O)c2ccccc2)c1)NO	–	1180 nM (active)
C[C@](Cc1c[nH]c2ccccc12)(NC(=O)OC1C2CC3CC(C2)CC1C3)C(=O)NC[C@H](NC(=O)CCC(=O)O)c1ccccc1 (some centres undefined)	-4.9%	–
CN(N=O)C(=O)N[C@H]1C(O)OC(CO)[C@@H](O)[C@H]1O (some centres undefined)	-0.217%	–
Cc1c2oc3c(C)ccc(C(=O)NC4C(=O)NC(C(C)C)C(=O)N5CCCC5C(=O)N(C)CC(=O)N(C)C(C(C)C)C(=O)OC4C)c3nc-2c(C(=O)NC2C(=O)NC(C(C)C)C(=O)N3CCCC3C(=O)N(C)CC(=O)N(C)C(C(C)C)C(=O)OC2C)c(N)c1=O (centres undefined) (I: TVP[Sar][NMeV] / II: TVP[Sar][NMeV]; ester I:1-I:C, II:1-II:C; linker I:N-II:N via Actinocin(9to1); configuration not given here)	-61.2%	–
CC(C)(C)[N+]([O-])=Cc1ccc(S(=O)(=O)O)cc1S(=O)(=O)O	1.64%	–
Nc1cccc2c1C(=O)N(C1CCC(=O)NC1=O)C2=O (centres undefined)	-14.3%	–
CC(C)OC(=O)[C@H](C)N[P@](=O)(OC[C@H]1O[C@@H](n2ccc(=O)[nH]c2=O)[C@](C)(F)[C@H]1O)Oc1ccccc1	2.74%	–
NC[C@H]1O[C@H](O[C@H]2[C@@H](O)[C@@H](O[C@H]3O[C@H](CO)[C@@H](O)[C@H](N)[C@@H]3O)[C@H](N)C[C@@H]2N)[C@H](N)C[C@H]1O	-3.3%	–
